From the supplement of paper PMC11732987, “Enantioselective OTUD7B fragment discovery through chemoproteomics screening and high-throughput optimisation” (Communications Chemistry, 2025)

What was measured:
Test in all cases: log2 ratio of Biotin-Ahx-Ub-VS probe labelling (fragment/DMSO); higher = less target engagement (more negative = stronger competition), active = hit call of the paper (q ≤ 0.05, log2 ratio ≤ -1)
Conditions in all cases: compound concentration: 200 uM; treatment time: 3 h
USP19 = target: T1, USP19 (UniProt O94966)
T1 sequence (whole entry): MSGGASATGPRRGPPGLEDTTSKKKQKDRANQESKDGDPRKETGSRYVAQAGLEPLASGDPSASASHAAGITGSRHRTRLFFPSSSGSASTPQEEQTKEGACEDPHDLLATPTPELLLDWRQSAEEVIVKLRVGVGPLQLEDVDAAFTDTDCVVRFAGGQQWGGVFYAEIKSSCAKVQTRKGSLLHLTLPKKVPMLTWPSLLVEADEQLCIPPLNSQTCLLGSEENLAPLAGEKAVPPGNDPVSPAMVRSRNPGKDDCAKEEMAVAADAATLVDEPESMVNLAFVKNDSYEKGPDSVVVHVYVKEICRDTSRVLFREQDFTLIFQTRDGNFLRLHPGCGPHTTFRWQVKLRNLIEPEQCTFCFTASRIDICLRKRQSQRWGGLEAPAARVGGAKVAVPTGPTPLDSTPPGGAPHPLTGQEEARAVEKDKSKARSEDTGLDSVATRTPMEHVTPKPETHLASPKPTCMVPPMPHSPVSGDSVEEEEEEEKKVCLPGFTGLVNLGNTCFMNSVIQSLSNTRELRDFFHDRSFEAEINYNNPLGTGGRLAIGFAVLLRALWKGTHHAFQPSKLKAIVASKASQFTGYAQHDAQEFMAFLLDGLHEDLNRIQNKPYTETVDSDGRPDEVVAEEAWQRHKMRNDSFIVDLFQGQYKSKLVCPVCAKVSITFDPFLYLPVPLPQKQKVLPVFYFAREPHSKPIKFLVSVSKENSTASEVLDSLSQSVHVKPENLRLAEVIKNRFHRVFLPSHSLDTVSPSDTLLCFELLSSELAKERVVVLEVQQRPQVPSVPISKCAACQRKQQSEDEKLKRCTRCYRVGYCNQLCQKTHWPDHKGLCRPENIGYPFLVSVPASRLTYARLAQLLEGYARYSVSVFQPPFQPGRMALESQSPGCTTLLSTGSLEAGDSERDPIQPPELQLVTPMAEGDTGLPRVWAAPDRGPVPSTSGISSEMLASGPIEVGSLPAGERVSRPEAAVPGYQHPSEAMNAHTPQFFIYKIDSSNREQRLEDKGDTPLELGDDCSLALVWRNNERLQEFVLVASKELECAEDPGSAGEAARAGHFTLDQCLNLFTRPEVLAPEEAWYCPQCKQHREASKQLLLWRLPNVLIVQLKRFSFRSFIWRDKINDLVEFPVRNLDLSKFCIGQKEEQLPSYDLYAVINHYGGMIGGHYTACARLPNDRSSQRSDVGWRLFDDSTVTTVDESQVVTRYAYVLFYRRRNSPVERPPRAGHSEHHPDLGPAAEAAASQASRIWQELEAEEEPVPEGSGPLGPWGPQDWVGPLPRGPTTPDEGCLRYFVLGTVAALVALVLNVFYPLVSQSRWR
Method in brief: (§1)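 HEK293T lysate (495 µg per sample, in Tris/CHAPS/IGEPAL buffer with protease inhibitors) was treated in triplicate with fragment at 200 µM or with DMSO for 3 h. It was then treated with Biotin-Ahx-Ub-VS (0.5 µM final) for 1 h. Labelled DUBs were NeutrAvidin-enriched, digested with LysC and trypsin, and run by diaPASEF LC-MS/MS. Spectronaut label-free quantities were global-median-normalised. Values are average log2 ratios fragment/DMSO by unpaired t-test, using proteins with ≥2 unique peptides.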

USP24 = USP24 (UniProt Q9UPU5)
Chain of USP24 (Q9UPU5 whole entry): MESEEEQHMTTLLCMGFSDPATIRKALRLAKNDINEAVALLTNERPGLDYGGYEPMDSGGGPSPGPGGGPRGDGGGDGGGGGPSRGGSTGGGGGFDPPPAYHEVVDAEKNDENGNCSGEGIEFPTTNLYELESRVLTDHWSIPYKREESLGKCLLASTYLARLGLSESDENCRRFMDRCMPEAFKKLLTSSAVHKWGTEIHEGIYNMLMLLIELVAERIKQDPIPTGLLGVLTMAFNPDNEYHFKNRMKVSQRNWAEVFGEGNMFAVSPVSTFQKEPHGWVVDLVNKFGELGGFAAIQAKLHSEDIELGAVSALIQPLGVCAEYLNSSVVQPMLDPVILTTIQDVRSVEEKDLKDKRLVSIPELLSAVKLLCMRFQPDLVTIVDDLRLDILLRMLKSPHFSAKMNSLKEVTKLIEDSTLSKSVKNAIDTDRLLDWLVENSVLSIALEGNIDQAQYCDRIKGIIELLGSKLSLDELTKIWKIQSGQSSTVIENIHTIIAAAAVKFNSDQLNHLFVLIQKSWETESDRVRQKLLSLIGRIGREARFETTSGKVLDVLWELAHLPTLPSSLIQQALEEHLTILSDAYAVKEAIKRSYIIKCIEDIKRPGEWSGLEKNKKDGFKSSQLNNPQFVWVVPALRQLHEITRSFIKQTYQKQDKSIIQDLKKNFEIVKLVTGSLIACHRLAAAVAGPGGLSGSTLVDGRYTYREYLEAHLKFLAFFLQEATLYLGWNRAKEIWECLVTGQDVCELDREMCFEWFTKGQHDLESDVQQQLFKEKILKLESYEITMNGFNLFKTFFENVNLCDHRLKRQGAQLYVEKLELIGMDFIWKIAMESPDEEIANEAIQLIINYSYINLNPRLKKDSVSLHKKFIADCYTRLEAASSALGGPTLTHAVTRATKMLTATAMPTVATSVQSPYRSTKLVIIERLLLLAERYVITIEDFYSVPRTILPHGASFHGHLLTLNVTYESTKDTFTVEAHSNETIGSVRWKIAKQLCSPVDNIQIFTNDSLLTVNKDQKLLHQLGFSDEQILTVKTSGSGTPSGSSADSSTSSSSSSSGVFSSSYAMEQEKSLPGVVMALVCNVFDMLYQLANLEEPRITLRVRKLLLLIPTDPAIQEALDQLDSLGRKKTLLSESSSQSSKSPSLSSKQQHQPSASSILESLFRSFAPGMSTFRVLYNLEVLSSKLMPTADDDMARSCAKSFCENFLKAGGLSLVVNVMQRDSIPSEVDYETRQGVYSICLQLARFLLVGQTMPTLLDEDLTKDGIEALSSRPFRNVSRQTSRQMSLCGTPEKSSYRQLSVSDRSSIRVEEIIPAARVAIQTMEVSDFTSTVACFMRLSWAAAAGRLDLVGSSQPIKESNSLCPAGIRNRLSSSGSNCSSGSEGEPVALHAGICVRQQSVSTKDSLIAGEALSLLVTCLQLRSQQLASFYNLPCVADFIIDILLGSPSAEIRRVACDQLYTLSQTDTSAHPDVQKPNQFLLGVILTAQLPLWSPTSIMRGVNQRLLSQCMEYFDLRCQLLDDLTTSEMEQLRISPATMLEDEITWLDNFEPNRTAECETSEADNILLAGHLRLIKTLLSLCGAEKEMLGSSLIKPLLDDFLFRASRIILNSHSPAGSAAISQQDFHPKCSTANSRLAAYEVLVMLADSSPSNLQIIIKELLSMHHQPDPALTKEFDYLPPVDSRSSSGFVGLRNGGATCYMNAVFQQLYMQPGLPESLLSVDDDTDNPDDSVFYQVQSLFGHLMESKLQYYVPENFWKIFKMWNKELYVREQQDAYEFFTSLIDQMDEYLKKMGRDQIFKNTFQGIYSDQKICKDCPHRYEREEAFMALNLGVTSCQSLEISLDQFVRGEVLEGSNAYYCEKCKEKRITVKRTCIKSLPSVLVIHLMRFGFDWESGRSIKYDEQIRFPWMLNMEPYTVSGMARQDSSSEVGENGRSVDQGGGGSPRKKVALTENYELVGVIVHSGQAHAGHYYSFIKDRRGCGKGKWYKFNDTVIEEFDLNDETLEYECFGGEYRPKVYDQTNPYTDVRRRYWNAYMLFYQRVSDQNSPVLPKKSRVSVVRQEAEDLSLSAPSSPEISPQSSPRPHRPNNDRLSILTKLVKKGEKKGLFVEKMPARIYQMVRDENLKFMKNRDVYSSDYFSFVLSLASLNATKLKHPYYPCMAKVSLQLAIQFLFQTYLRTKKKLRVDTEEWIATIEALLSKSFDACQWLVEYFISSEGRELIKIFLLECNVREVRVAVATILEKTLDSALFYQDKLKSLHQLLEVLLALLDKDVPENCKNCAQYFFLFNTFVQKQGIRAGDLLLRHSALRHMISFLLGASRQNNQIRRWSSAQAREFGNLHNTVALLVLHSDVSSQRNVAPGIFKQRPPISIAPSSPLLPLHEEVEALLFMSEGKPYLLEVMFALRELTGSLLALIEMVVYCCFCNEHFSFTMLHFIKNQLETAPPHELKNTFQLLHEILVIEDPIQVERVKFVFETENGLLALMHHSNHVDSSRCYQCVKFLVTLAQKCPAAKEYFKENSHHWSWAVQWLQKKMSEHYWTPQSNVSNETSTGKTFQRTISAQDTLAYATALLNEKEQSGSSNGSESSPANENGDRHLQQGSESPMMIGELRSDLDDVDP
Method in brief: as §1

USP25 = target: T2, USP25 (UniProt Q9UHP3)
T2 sequence (whole entry): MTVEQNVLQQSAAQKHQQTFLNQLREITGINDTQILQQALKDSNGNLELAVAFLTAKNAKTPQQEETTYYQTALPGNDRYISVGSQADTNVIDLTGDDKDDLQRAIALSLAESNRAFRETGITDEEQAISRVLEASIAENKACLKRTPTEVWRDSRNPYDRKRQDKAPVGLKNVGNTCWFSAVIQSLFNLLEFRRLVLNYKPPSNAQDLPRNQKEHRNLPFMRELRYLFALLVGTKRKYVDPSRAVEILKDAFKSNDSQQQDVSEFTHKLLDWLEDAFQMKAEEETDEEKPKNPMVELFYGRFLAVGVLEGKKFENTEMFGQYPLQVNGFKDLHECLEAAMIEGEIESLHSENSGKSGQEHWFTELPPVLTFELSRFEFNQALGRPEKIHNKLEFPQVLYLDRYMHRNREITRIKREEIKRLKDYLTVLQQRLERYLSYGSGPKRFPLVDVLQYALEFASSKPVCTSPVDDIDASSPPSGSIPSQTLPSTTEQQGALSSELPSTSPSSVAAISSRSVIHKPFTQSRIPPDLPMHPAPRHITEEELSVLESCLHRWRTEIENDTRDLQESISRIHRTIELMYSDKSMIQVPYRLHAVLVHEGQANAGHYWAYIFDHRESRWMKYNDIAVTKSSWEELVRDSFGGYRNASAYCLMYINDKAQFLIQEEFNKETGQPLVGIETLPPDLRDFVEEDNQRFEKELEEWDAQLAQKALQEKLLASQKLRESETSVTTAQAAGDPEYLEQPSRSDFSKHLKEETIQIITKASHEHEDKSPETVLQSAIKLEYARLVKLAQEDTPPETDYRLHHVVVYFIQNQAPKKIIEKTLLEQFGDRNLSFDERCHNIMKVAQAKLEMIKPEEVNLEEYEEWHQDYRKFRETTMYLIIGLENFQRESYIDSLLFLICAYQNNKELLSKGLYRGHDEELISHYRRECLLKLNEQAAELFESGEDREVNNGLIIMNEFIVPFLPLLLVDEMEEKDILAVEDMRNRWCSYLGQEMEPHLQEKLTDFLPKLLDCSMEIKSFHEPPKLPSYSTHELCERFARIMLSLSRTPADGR
Method in brief: as §1

USP28 = target: T3, USP28 (UniProt Q96RU2)
T3 sequence (whole entry): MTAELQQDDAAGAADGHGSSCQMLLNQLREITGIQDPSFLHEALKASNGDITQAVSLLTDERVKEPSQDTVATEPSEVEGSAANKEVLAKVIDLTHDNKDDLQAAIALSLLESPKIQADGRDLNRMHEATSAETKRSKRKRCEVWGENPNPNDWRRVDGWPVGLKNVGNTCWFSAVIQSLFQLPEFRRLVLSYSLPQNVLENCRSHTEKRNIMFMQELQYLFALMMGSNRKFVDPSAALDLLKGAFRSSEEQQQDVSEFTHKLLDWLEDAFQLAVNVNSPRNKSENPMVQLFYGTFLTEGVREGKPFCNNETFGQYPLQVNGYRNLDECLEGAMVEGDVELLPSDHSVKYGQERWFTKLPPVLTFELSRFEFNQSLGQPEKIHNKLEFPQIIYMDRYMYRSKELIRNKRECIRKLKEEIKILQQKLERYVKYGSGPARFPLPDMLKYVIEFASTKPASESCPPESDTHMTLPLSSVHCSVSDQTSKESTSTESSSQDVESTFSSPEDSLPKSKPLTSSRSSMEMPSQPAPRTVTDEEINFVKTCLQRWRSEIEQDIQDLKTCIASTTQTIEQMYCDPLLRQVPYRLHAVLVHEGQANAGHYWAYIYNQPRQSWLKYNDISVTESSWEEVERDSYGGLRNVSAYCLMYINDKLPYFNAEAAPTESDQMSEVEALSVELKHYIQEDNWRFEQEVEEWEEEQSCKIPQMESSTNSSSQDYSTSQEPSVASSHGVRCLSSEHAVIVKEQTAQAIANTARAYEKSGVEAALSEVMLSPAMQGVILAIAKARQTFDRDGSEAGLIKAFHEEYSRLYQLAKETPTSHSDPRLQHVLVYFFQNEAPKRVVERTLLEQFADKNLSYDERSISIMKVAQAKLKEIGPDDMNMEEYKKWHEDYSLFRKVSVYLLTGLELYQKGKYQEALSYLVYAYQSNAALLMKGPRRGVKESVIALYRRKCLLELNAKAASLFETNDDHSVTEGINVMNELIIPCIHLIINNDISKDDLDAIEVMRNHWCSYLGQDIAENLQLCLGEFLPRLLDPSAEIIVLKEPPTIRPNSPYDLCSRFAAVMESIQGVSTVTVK
Method in brief: as §1

Measured: log2 ratio of Biotin-Ahx-Ub-VS probe labelling

O=C(CCl)NC1CCN(C(=O)C2CCCCC2)CC1
inactive: USP19 0.0532 | USP24 -0.169 | USP25 -0.158 | USP28 -0.257
